Experimental data from paper PMC5540273 (PLoS ONE, 2017).

Assays:
Settings in all cases: concentration: 1 μM, replicates: in singlicate; n = 1
ANKK1 = tested on: ANKK1
ARK5 = tested on: T1, ARK5
T1 construct: gene NUAK1

ASK1 = tested on: T2, ASK1
T2 construct: gene MAP3K5

ASK2 = tested on: T3, ASK2
T3 construct: gene MAP3K6

AURKA = tested on: AURKA
AURKB = tested on: AURKB
AURKC = tested on: AURKC
AXL = tested on: AXL
BIKE = tested on: T4, BIKE
T4 construct: gene BMP2K

BLK = tested on: BLK
BMPR1A = tested on: BMPR1A
BMPR1B = tested on: BMPR1B
BMPR2 = tested on: BMPR2
BMX = tested on: BMX
BRAF = tested on: BRAF
BRK = tested on: T5, BRK
T5 construct: gene PTK6

BRSK1 = tested on: BRSK1
BRSK2 = tested on: BRSK2
BTK = tested on: BTK
BUB1 = tested on: BUB1
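Also: KINOMEscan kinase panel screen.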

Structure (SMILES)	%Inh (ANKK1) [%]	%Inh (ARK5) [%]	%Inh (ASK1) [%]	%Inh (ASK2) [%]	%Inh (AURKA) [%]	%Inh (AURKB) [%]	%Inh (AURKC) [%]	%Inh (AXL) [%]	%Inh (BIKE) [%]	%Inh (BLK) [%]	%Inh (BMPR1A) [%]	%Inh (BMPR1B) [%]	%Inh (BMPR2) [%]	%Inh (BMX) [%]	%Inh (BRAF) [%]	%Inh (BRK) [%]	%Inh (BRSK1) [%]	%Inh (BRSK2) [%]	%Inh (BTK) [%]	%Inh (BUB1) [%]
O=C(Nc1n[nH]c2cc(-c3cccc(F)c3F)ccc12)C1CC1 [SB-733894]	0	0	0	5	23	25	54	0	21	0	31	31	52	0	0	0	54	58	0	0
Clc1cc(Cl)cc(Nc2ccnc(Nc3cc(Cl)cc(Cl)c3)n2)c1 [GSK175726]	18	8	4	3	90	0	13	2	8	6	0	0	5	26	0	21	0	0	0	10
COc1ccccc1CNC(=O)c1cc(C(=O)c2ccccc2C)c[nH]1 [GSK364507]	0	10	0	2	100	22	11	8	0	17	4	0	7	8	0	12	0	95.2	0	33
COc1ccc(Nc2nccc(-c3cccc(NC(=O)c4cc5cc(F)ccc5[nH]4)c3)n2)cc1 [GSK1229782]	0	28	0	0	16	0	66	9	57	41	10	0	15	16	0	22	4	12	31	64
Cc1ccc(NC(=O)Nc2cc(C(C)(C)C)nn2-c2ccccc2)cc1 [GSK1014915]	0	0	1	22	0	17	18	2	22	20	0	0	37	14	74	20	100	0	0	21
Nc1nc(-c2nccs2)c(-c2ccnc3ccccc23)s1 [GW693542]	6	0	5	0	0	0	0	42	4	42	14	10	9	0	0	3	11	0	0	47
CC(C)(C)c1ccc(C(=O)Nc2cn3cc(Cl)ccc3n2)cc1	0	0	86	0	0	64	17	0	0	0	0	3	0	0	9	0	0	0	0	0
O=C(Nc1ccccc1)Nc1cccc(Oc2ccc3nccn3n2)c1	0	0	0	0	0	8	26	7	0	0	0	0	0	0	24	0	0	0	0	0
COC(=O)c1c(-c2ccccc2)c2cc(OC)ccc2c(=O)n1Cc1ccccc1	0	27	0	37	25	22	0	0	0	0	0	0	0	9	89	0	9	6	54	21
Cn1ccc2ncnc(Oc3ccc(Nc4nc5ccccc5[nH]4)cc3)c21	0	14	0	0	0	95.2	3	0	0	0	0	0	0	0	0	0	0	2	0	0
